Assay results as given in the supplement of paper PMC9262897, “Low-cost anti-mycobacterial drug discovery using engineered E. coli” (Nature Communications, 2022).
Where a name gives a salt, the structure may show the parent alone. ± gives the standard deviation of the averaged measurements.

How the values were obtained:
Experiment in all cases: growth (OD600 after 10 h); higher = more growth (less inhibition)
[1] = tested on: E. coli TESEC Alr+ wild-type control; settings: compound 0.1 mM; raw OD600 reference: median of DMSO wells 0.241, cell-free background 0.041
Description: (§1)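 TESEC Mtb Alr E. coli, or the Alr+ wild-type control, in 384-well plates with Prestwick library compounds at 0.1 mM and 1% DMSO, across arabinose induction levels of 1E3 to 1E7 nM. Growth is read as OD600 after 10 h at 37 °C in triplicate biological replicates.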

E. coli TESEC Mtb Alr [2] = settings: compound 0.1 mM
Description: as §1

E. coli TESEC Mtb Asd = settings: compound 0.1 mM
Description: (§2)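 TESEC E. coli strains in which the native enzyme is deleted and replaced by arabinose-inducible Mtb Asd, DapB, CysH or TrpD, each grown in its selective medium. Strains were screened against the Prestwick library at 0.1 mM and 1% DMSO in 384-well format at low and high arabinose induction. Growth is read as OD600 after 10 h in triplicate.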

E. coli TESEC Mtb DapB = settings: compound 0.1 mM
Description: as §2

[3] = tested on: E. coli TESEC Alr+ wild-type control; settings: compound 0.1 mM; raw OD600 reference: median of DMSO wells 0.49, cell-free background 0.052
Description: (§3)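 TESEC Mtb Alr E. coli (ΔaraC ΔtolC ΔentC Δalr ΔdadX, arabinose-inducible Mtb Alr) or the Alr+ wild-type control strain, grown in defined M9-fructose medium without D-alanine in 96-well plates with Prestwick library compounds at 0.1 mM and 1% DMSO. Low Alr induction is 0.1 µM arabinose and high induction is 10 mM arabinose.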

E. coli TESEC Mtb Alr [4] = settings: compound 0.1 mM; remark: listed apart in the source
Description: as §3

[5] = arabinose 1000 nM, raw OD600 reference: median of DMSO wells 0.294, cell-free background 0.041
[6] = arabinose 10000 nM, raw OD600 reference: median of DMSO wells 0.264, cell-free background 0.041
[7] = arabinose 100000 nM, raw OD600 reference: median of DMSO wells 0.201, cell-free background 0.041
[8] = arabinose 1000000 nM, raw OD600 reference: median of DMSO wells 0.193, cell-free background 0.041
[9] = arabinose 10000000 nM, raw OD600 reference: median of DMSO wells 0.146, cell-free background 0.041
[10] = arabinose induction (level): High, raw OD600 reference: median of DMSO wells 0.331, cell-free background 0.041
[11] = arabinose induction (level): Low, raw OD600 reference: median of DMSO wells 0.417, cell-free background 0.041
[12] = arabinose induction (level): High, raw OD600 reference: median of DMSO wells […], cell-free background 0.041
[13] = arabinose induction (level): Low, raw OD600 reference: median of DMSO wells 0.227, cell-free background 0.041
[14] = arabinose 100 nM, raw OD600 reference: median of DMSO wells 0.413, cell-free background 0.052
[15] = arabinose 10000000 nM, raw OD600 reference: median of DMSO wells […], cell-free background 0.052

Structure (SMILES)	growth [1]	growth (E. coli TESEC Mtb Alr [2]; [5])	growth (E. coli TESEC Mtb Alr [2]; [6])	growth (E. coli TESEC Mtb Alr [2]; [7])	growth (E. coli TESEC Mtb Alr [2]; [8])	growth (E. coli TESEC Mtb Alr [2]; [9])	growth (E. coli TESEC Mtb Asd; [10])	growth (E. coli TESEC Mtb Asd; [11])	growth (E. coli TESEC Mtb DapB; [12])	growth (E. coli TESEC Mtb DapB; [13])	growth [3]	growth (E. coli TESEC Mtb Alr [4]; [14])	growth (E. coli TESEC Mtb Alr [4]; [15])
C=CCSCC1Nc2cc(Cl)c(S(N)(=O)=O)cc2S(=O)(=O)N1 (stereo not drawn) [Althiazide]	0.244 ± 0.006	0.301 ± 0.019	0.2578 ± 0.0023	0.219 ± 0.016	0.183 ± 0.011	0.141 ± 0.0034	0.261 ± 0.052	0.441 ± 0.019	0.209 ± 0.0088	0.242 ± 0.018	0.444 ± 0.049	0.383 ± 0.006	0.326 ± 0.012
CO[C@@]1(NC(=O)CSCC#N)C(=O)N2C(C(=O)O)=C(CSc3nnnn3C)CS[C@@H]21 [Cefmetazole sodium salt]	0.0393 ± 0.0013	0.0392 ± 0.0012	0.0395 ± 0.00076	0.0392 ± 0.0027	0.03973 ± 5.8e-05	0.03957 ± 0.00025	0.0524 ± 0.0042	0.0557 ± 0.0072	0.0493 ± 0.0012	0.0513 ± 0.0023	0.0516 ± 0.012	0.0461 ± 0.00055	0.0549 ± 0.0037
Nc1ccc(S(=O)(=O)NC(=O)c2ccccc2)cc1 [Sulfabenzamide]	0.256 ± 0.012	0.321 ± 0.023	0.254 ± 0.005	0.221 ± 0.022	0.172 ± 0.0025	0.156 ± 0.0061	0.402 ± 0.12	0.409 ± 0.033	0.221 ± 0.016	0.245 ± 0.018	0.43 ± 0.0081	0.4062 ± 0.0031	0.334 ± 0.025
COc1ccc(/C=C/C(=O)Nc2ccccc2C(=O)O)cc1OC [Tranilast]	0.171 ± 0.0022	0.245 ± 0.0071	0.27 ± 0.0085	0.134 ± 0.011	0.104 ± 0.002	0.126 ± 0.0016	0.218 ± 0.032	0.279 ± 0.082	0.204 ± 0.035	0.178 ± 0.011	0.452 ± 0.0089	0.308 ± 0.12	0.15 ± 0.012
CC(=O)OCC(=O)[C@@]12N=C(C)O[C@@H]1C[C@H]1[C@@H]3CCC4=CC(=O)C=C[C@]4(C)[C@H]3[C@@H](O)C[C@@]12C [Deflazacort]	0.151 ± 0.011	0.213 ± 0.009	0.256 ± 0.0029	0.193 ± 0.02	0.168 ± 0.0053	0.1533 ± 0.00035	0.323 ± 0.083	0.396 ± 0.032	0.186 ± 0.0061	0.23 ± 0.013	0.48 ± 0.068	0.394 ± 0.0082	0.347 ± 0.0046
N=C(NCCCCCCNC(=N)NC(=N)Nc1ccc(Cl)cc1)NC(=N)Nc1ccc(Cl)cc1 [Chlorhexidine]	0.04463 ± 0.00035	0.0435 ± 0.00051	0.0456 ± 0.003	0.0447 ± 0.0014	0.04363 ± 0.00015	0.0449 ± 0.0005	0.0592 ± 0.0021	0.0584 ± 0.0011	0.0506 ± 0.0011	0.0542 ± 0.0085	0.0486 ± 0.0014	0.04807 ± 5.8e-05	0.054 ± 0.0013
C[C@@H](O[C@H]1OCCN(Cc2n[nH]c(=O)[nH]2)[C@H]1c1ccc(F)cc1)c1cc(C(F)(F)F)cc(C(F)(F)F)c1 [Aprepitant]	0.136 ± 0.0085	0.107 ± 0.0059	0.116 ± 0.033	0.0735 ± 0.0056	0.0675 ± 0.0089	0.0777 ± 0.0096	0.0693 ± 0.0052	0.0731 ± 0.019	0.128 ± 0.015	0.089 ± 0.023	0.386 ± 0.22	0.442 ± 0.012	0.0589 ± 0.0033
CN(C)CCn1nnnc1SCC1=C(C(=O)O)N2C(=O)[C@@H](NC(=O)Cc3csc(N)n3)[C@H]2SC1 [Cefotiam hydrochloride]	0.11 ± 0.0087	0.039 ± 0.0012	0.0413 ± 0.00046	0.0507 ± 0.0078	0.045 ± 0.00078	0.0878 ± 0.0087	0.265 ± 0.012	0.34 ± 0.061	0.218 ± 0.018	0.195 ± 0.019	0.166 ± 0.096	0.0473 ± 0.0012	0.244 ± 0.049
NC[C@H]1O[C@H](O[C@H]2[C@H](O)[C@@H](O[C@H]3O[C@H](CO)[C@@H](O)[C@H](N)[C@H]3O)[C@H](N)C[C@@H]2N)[C@H](N)C[C@@H]1O [Tobramycin]	0.0408 ± 0.00049	0.0407 ± 0.00085	0.03917 ± 0.00021	0.0411 ± 0.00055	0.03913 ± 0.00031	0.04083 ± 5.8e-05	0.0498 ± 0.00085	0.0468 ± 0.0021	0.04757 ± 0.0004	0.0491 ± 0.0037	0.04933 ± 0.00049	0.0513 ± 0.0001	0.0502 ± 0.001
CS(=O)(=O)OCCCCOS(C)(=O)=O [Busulfan]	0.241 ± 0.017	0.287 ± 0.025	0.272 ± 0.0066	0.233 ± 0.026	0.184 ± 0.0057	0.139 ± 0.0018	0.378 ± 0.022	0.414 ± 0.036	0.209 ± 0.0074	0.286 ± 0.024	0.445 ± 0.033	0.4123 ± 0.004	0.362 ± 0.029
NCCNCCNCCNCCN [Tetraethylenepentamine pentahydrochloride]	0.273 ± 0.0096	0.313 ± 0.013	0.263 ± 0.0027	0.217 ± 0.028	0.181 ± 0.011	0.136 ± 0.0077	0.337 ± 0.074	0.441 ± 0.0047	0.196 ± 0.003	0.22 ± 0.015	0.4747 ± 0.0042	0.414 ± 0.0053	0.303 ± 0.01
C[n+]1ccccc1/C=N/O [Pralidoxime chloride]	0.253 ± 0.0089	0.318 ± 0.018	0.256 ± 0.013	0.202 ± 0.015	0.177 ± 0.0021	0.156 ± 0.007	0.476 ± 0.013	0.455 ± 0.046	0.223 ± 0.011	0.284 ± 0.0069	0.605 ± 0.018	0.407 ± 0.018	0.323 ± 0.015
CC(=O)O[C@H]1C[C@@]2(C)[C@@H](C[C@@H](O)[C@H]3[C@@]4(C)CC[C@@H](O)[C@@H](C)[C@@H]4CC[C@@]32C)/C1=C(\CCC=C(C)C)C(=O)O [Fusidic acid sodium salt]	0.04197 ± 0.0004	0.0422 ± 0.00097	0.0411 ± 0.001	0.0429 ± 0.0003	0.0403 ± 0.00017	0.04237 ± 0.00032	0.0498 ± 0.0038	0.0478 ± 0.0026	0.0536 ± 0.0022	0.052 ± 0.0007	0.05317 ± 0.00047	0.11 ± 0.0058	0.0515 ± 0.00085
C[C@@H](c1ncncc1F)[C@](O)(Cn1cncn1)c1ccc(F)cc1F [Voriconazole]	0.214 ± 0.013	0.267 ± 0.0077	0.252 ± 0.003	0.196 ± 0.038	0.154 ± 0.0053	0.147 ± 0.008	0.315 ± 0.062	0.285 ± 0.035	0.169 ± 0.015	0.201 ± 0.013	0.557 ± 0.1	0.412 ± 0.011	0.318 ± 0.012
COc1ccccc1N1CCN(CC(O)COc2cccc3ccccc23)CC1 (stereo not drawn) [Naftopidil dihydrochloride]	0.0455 ± 0.00068	0.0439 ± 0.0023	0.0416 ± 0.00044	0.0537 ± 0.0089	0.0425 ± 0.001	0.0492 ± 0.0015	0.0476 ± 0.00036	0.0516 ± 0.0046	0.0582 ± 0.0019	0.0626 ± 0.0085	0.0532 ± 0.0005	0.4077 ± 0.0026	0.0524 ± 0.0021
CN[C@@H]1[C@H](O)[C@H](NC)[C@H]2O[C@@]3(O)C(=O)C[C@@H](C)O[C@H]3O[C@@H]2[C@H]1O [Spectinomycin dihydrochloride]	0.0517 ± 0.00091	0.0841 ± 0.0062	0.0632 ± 0.0013	0.075 ± 0.0085	0.0512 ± 0.00079	0.05437 ± 0.00031	0.0788 ± 0.0045	0.0788 ± 0.0017	0.0987 ± 0.0037	0.104 ± 0.013	0.228 ± 0.023	0.308 ± 0.021	0.0979 ± 0.014
